Screening data: PubChem BioAssay, National Center for Advancing Translational Sciences (NCATS)
Shown is part of a subset that was picked to be rich in hits.
LmPK inhibitor: LmPK (Leishmania mexicana) enzyme inhibition; Potency, µM (series often up to 57.5 µM), for the others: top-dose activity change, negative = inhibition, hits mostly inhibitors; AID 1721; 290,000 tested, 0.37% active; Q27686; purified LmPK, Kinase-Glo ATP luminescence, 1 h; also: potency is read from the fitted curve at half-maximal effect; % is scaled to controls: 0 for no effect and ±100 for the full control effect
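Pyruvate kinase activity monitored as ATP production (luciferase luminescence). Conditions: 0.1 nM enzyme, 0.5 mM PEP, 0.1 mM ADP, 1 h, RT; normalized against uninhibited and no-enzyme wells.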
Cycloheximide cs: affects cycloheximide protein synthesis inhibition readout, counter-screen | 300,000 tested, 12% active | AID 2314 | max response, % | cell reporter, cycloheximide protein synthesis inhibition counterscreen; in the data active = max response mostly above about 13%, no sharp cut-off; inactive = mostly below about 14%; also: read at 38.3 µM for the half of the compounds with a filed dose; 0% is about no effect
Tb PYK inh: blocks Trypanosoma brucei pyruvate kinase; Q57TT1; TbPYK enzyme, Kinase-Glo Plus ATP luminescence, 45 min; Potency, µM (top dose mostly 76.8 µM), inactives show at the highest dose activity, negative = inhibition, hits mostly inhibitors; 410,000 tested, 0.12% active; also: potency is read from the fitted curve at half-maximal effect; % is scaled to controls: 0 for no effect and ±100 for the full control effect; nearly all actives have a fitted effect of over 50% in size
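Glycolytic pyruvate kinase of T. brucei was incubated with substrate, test compound and 130 uM ADP for 45 minutes at room temperature. Luminescent Kinase-Glo Plus signal was measured after 10 minutes.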
RE007 growth inh: less growth of the S. pombe RE007 Vpr strain | Potency, µM (titrated, usually from 92.2 µM), without a hit: at the top dose activity change, negative = less growth, actives largely listed as inhibitors | AID 651644 | 360,000 tested, 0.21% active | S. pombe RE007 Vpr strain, BacTiter-Glo ATP luminescence, 24 h; active = well fitted falling curve with a large enough effect; inconclusive = small, poorly fitted or top-dose-only effect; inactive = no such curve, though single readings can be large or run the other way; also: potency is read from the fitted curve at half-maximal effect; % is scaled to controls: 0 for no effect and ±100 for the full control effect; nearly all actives have a fitted effect of over 50% in size
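Fission yeast RE007 carrying one integrated HIV-1 vpr copy, seeded at OD 0.01 in PMG+AL medium with 23 nL pinned compound. Grown 24 h at 30 degrees; viability read by BacTiter-Glo luminescence after 5 min.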
FBPA Giardia inh: Giardia lamblia aldolase inhibition | A8B2U2 | purified Giardia FBPA | Potency, µM (series often up to 59.6 µM), without a hit: at the highest dose activity, negative = inhibition, actives largely listed as inhibitors | 290,000 tested, 0.71% active | AID 2451; also: potency is read from the fitted curve at half-maximal effect; % is scaled to controls: 0 for no effect and ±100 for the full control effect; nearly all actives have a fitted effect of over 55% in size
Target sequence (A8B2U2 whole entry, looked up): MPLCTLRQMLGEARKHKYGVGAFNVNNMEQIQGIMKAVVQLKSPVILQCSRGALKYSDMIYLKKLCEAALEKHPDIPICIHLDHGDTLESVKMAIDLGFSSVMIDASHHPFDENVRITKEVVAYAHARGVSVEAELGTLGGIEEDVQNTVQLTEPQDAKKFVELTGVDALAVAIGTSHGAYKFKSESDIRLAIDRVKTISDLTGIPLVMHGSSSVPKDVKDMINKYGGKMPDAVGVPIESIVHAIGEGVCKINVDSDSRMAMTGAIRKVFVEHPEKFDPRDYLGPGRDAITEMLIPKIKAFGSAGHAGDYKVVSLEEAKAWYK
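Giardia FBPA (40 nM reagent) was preincubated 10 min at RT with compound (up to 57.5 uM final), then substrate plus GAPDH/TPI/NAD/arsenate coupling system with diaphorase/resazurin was added; resorufin fluorescence (525/598 nm) was read after 20 min.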
Shiga toxin inh: inhibitors of Shiga toxin in Vero cells; inhibition, % at 38.7 µM; Vero cells, Shiga toxin protein synthesis inhibition reporter; 290,000 tested, 9.2% active; in the data active = inhibition mostly above about 28%, no sharp cut-off; inactive = mostly below about 43%; also: 0% is about no effect
* hit, by the source's call; [ ] = another dose, or the depositor's remark. Unless noted, calls follow the shape of the dose curve; as a rule, active = well fitted curve in the direction sought with a large enough effect; inconclusive = small, poorly fitted or top-dose-only effect, or another doubt; inactive = no such curve, though single readings can be large; an effect the other way counts as inactive or inconclusive.

What do the screens show for `N=C1/C(=C\c2ccc(OCc3ccccc3)cc2)C(=O)N=C2SC(N3CCCC3)=NN12`?
LmPK inhibitor: 5.0%; Cycloheximide cs: 27.1*; FBPA Giardia inh: -0.7%; Shiga toxin inh: 45.3*

How did Brc1ccc(-c2nn3c(-c4ccccn4)nnc3s2)o1 do in these assays?
LmPK inhibitor: 5.4%; Cycloheximide cs: 14.2*; Tb PYK inh: -1.9%; RE007 growth inh: 1.4%; FBPA Giardia inh: inconclusive; Shiga toxin inh: 24.6

How did COc1ccc(-n2cc(-c3ccccc3)[nH]c2=S)cc1 do in these assays?
LmPK inhibitor: inconclusive; Cycloheximide cs: 11.8; Tb PYK inh: inconclusive; RE007 growth inh: 15.0%; FBPA Giardia inh: 1.5%; Shiga toxin inh: 12.7

Results for COc1cccc(CNC(=O)c2oc3c(c2C)-c2nn(Cc4cccc(Cl)c4)cc2CC3)c1OC ?
Tb PYK inh: 8.3%

What do the screens show for `CC1(C)CC(=O)c2sc(NS(=O)(=O)c3ccc([N+](=O)[O-])cc3)nc2C1`?
LmPK inhibitor: 5.6%; Cycloheximide cs: 46.4*; Tb PYK inh: 11.3%; RE007 growth inh: 2.8%; FBPA Giardia inh: -22.1%; Shiga toxin inh: -6.8

What do the screens show for `COc1ccccc1NC(=O)C1=C(C)Nc2c(C(=O)Nc3ccc(F)cc3)cnn2C1c1ccc(Cl)cc1` (configuration not stated)?
Tb PYK inh: 5.4%

Results for CCN(CC)C(=O)c1ccc(COc2ccccc2Cl)o1 ?
LmPK inhibitor: -3.5%; Cycloheximide cs: 20.7*; Tb PYK inh: 2.3%; RE007 growth inh: 7.2%; FBPA Giardia inh: 4.2%; Shiga toxin inh: 29.1

How did Cc1nc2ccccc2c(=O)n1/N=C/c1ccc(O)cc1O do in these assays?
LmPK inhibitor: 1.8%; Cycloheximide cs: -1.7; Tb PYK inh: -3.9%; RE007 growth inh: -17.2%; FBPA Giardia inh: 11.8%; Shiga toxin inh: 15.8

Results for O=C(NCCc1ccccc1)c1ccco1 ?
LmPK inhibitor: -2.5%; Cycloheximide cs: 49.5*; Tb PYK inh: -6.7%; RE007 growth inh: 13.4%; FBPA Giardia inh: 13.4%; Shiga toxin inh: 86.1*

What do the screens show for `Cc1ccc(S(=O)(=O)c2cn(CC(=O)Nc3ccccc3)c3cc4c(cc3c2=O)OCO4)cc1`?
Tb PYK inh: -0.9%

How did O=C(NC(=S)Nc1ccc(O)cc1)c1ccccc1Cl do in these assays?
LmPK inhibitor: -3.6%; Cycloheximide cs: 34.4*; Tb PYK inh: 3.7%; RE007 growth inh: -1.9%; FBPA Giardia inh: -6.9%; Shiga toxin inh: 48.0

How did CCN(CC)S(=O)(=O)c1ccc(C)c(C(=O)Oc2cccc(-c3cnc4ccccc4n3)c2)c1 do in these assays?
LmPK inhibitor: 0.1%; Cycloheximide cs: 4.5; Tb PYK inh: 0.1%; RE007 growth inh: -2.7%; FBPA Giardia inh: -1.7%; Shiga toxin inh: 11.1

How did C=CCN1C(=O)N/C(=C/c2ccc(N3CCOCC3)o2)C1=O do in these assays?
LmPK inhibitor: -0.2%; Cycloheximide cs: -7.0; FBPA Giardia inh: inconclusive; Shiga toxin inh: -20.3

Results for Cc1occc1C(=O)Nc1cccc([N+](=O)[O-])c1C ?
LmPK inhibitor: 2.9%; Cycloheximide cs: 4.1; Tb PYK inh: 7.3%; RE007 growth inh: -3.6%; FBPA Giardia inh: 0.3%; Shiga toxin inh: 9.0

How did O=C(CCSc1ccc(Cl)cc1)NC1CCCC1 do in these assays?
LmPK inhibitor: -4.3%; Cycloheximide cs: -0.7; Tb PYK inh: -5.4%; RE007 growth inh: 2.5%; FBPA Giardia inh: 1.5%; Shiga toxin inh: -2.2

How did Cc1cc(CN2CCCC(C(=O)Nc3ccc(-c4nc5ccccc5[nH]4)cc3)C2)n[nH]1 (configuration not stated) do in these assays?
LmPK inhibitor: 2.1%; Cycloheximide cs: 28.8*; Tb PYK inh: 12.3%; RE007 growth inh: -1.6%; FBPA Giardia inh: -12.9%; Shiga toxin inh: 42.2

Results for C/C(CC(=O)Nc1ccc(N(C)C)cc1)=N\NC(=O)Cc1csc(N)n1 ?
LmPK inhibitor: -1.6%; Cycloheximide cs: 19.5*; Tb PYK inh: -11.5%; RE007 growth inh: 0.6%; FBPA Giardia inh: inconclusive; Shiga toxin inh: 47.8*

What do the screens show for `NNC(=O)c1cccc(COc2ccc3c(c2)CCC3)c1`?
LmPK inhibitor: -1.3%; Cycloheximide cs: 206.5*; Tb PYK inh: -0.7%; RE007 growth inh: -5.7%; FBPA Giardia inh: -3.0%; Shiga toxin inh: 196.1*
